Compound activity as filed in PubChem BioAssay.
Sampled rows, rich in hits. Any-hit rate of the full collection: about 2.2%.
HSP90 refold inh: blocks HSP90-mediated luciferase refolding in reticulocyte lysate; Rabbit reticulocyte lysate, luciferase refolding luminescence, 3 h; inhibition, % at 5.6 µM; 0.91% of 290,000 active;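 active = inhibition above the screen-wide mean plus 3 SD, computed separately per campaign, cut at about 16% in these data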;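 note: inhibitors lower the luminescence because luciferase stays unfolded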
TROY NFkB inh: TROY signaling inhibition; inhibition, % at 10 µM; 0.98% of 360,000 active; Q293 LMP1-TROYcd NF-kB luciferase reporter, 4 h; AID 1347056;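 active = compounds whose plate-normalised and pattern-corrected inhibition of the luciferase reporter signal at the single screening dose is 50% or more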
LGR2 antag: inhibitors of bursicon-induced Drosophila LGR2 receptor cAMP signaling; HEK293 LGR2, CRE-luciferase, bursicon-stimulated, 4 h; 0.35% of 380,000 active; inhibition, % at 9.99 µM;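 active = drop in luminescence signal, shown as inhibition above about 50% in the replicate tests, limit read from the data, passing the limit was not always enough; inconclusive = probably only some replicates passing the limit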;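 note: agonist challenge used bursicon conditioned medium at about half maximal strength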
TWEAK Fn14 block: TWEAK-Fn14 signaling inhibition; TWEAK-stimulated Fn14 reporter cells, luciferase luminescence, 8 h; 2% of 360,000 active; inhibition, % at 10 µM; in the data active = inhibition above about 50%
Hits are given with their value.

`C[C@H]1CCCCO[C@H](CN(C)C(=O)Nc2ccc3c(c2)OCO3)[C@@H](C)CN([C@@H](C)CO)C(=O)c2cc(NC(=O)CCCN(C)C)ccc2O1` gave LGR2 antag inactive.
Screening Cc1cc2c(c(/C=C/C(=O)c3ccccc3)c1)OC1(C=C2)Oc2ccccc2C(=O)N1C (stereo not drawn) returned HSP90 refold inh inactive, TROY NFkB inh inactive, LGR2 antag 50.2 and TWEAK Fn14 block 69.0.
`C[C@@H]1CN([C@H](C)CO)C(=O)c2ccccc2-c2ccccc2CO[C@@H]1CN(C)C(=O)CCN(C)C` gave LGR2 antag inactive.
`Cc1ccc(N2CC3=C(C2=O)C(c2ccccc2)NC(=O)N3C)cc1` (stereo not drawn) gave HSP90 refold inh inactive, TROY NFkB inh inactive and TWEAK Fn14 block inactive.
C=CS(=O)(=O)c1ccc(Oc2ccc(S(=O)(=O)C=C)cc2)cc1 was read as HSP90 refold inh inactive, TROY NFkB inh 63, LGR2 antag 102 and TWEAK Fn14 block 102.
`Cc1noc(C)c1S(=O)(=O)N(C)C[C@@H]1Oc2ccc(NS(C)(=O)=O)cc2C(=O)N([C@@H](C)CO)C[C@@H]1C` gave LGR2 antag inactive.
Screening O=C(CCl)Nc1cc(SCC(O)CO)cc([N+](=O)[O-])c1 (stereo not drawn) returned HSP90 refold inh inactive, TROY NFkB inh inactive, LGR2 antag 73 and TWEAK Fn14 block inactive.
Cc1ccc(Sc2c(O)c3ccccc3n(C)c2=O)cc1 was read as HSP90 refold inh inactive, TROY NFkB inh inactive, LGR2 antag inactive and TWEAK Fn14 block inactive.
Screening Cc1cccc(NC(=O)c2onc3c2CCCC3)n1 returned HSP90 refold inh 28, TROY NFkB inh 52, LGR2 antag 77 and TWEAK Fn14 block 80.
`O=C(C[C@H]1C=C[C@@H](NC(=O)Cc2ccccn2)[C@@H](CO)O1)NCCc1ccccc1` gave LGR2 antag inactive.
For O=C(N[C@H]1CC[C@H](CCNS(=O)(=O)c2ccccc2)O[C@H]1CO)c1cnccn1 the results were LGR2 antag inactive.
`CS(=O)(=O)Oc1ccc(Br)c2cccnc12` gave HSP90 refold inh inactive, TROY NFkB inh inactive, LGR2 antag inactive and TWEAK Fn14 block inactive.
For CC(=O)Nc1ccccc1C(=O)C(=O)Nc1cccc(C(=O)N2CC(C)CC(C)C2)c1 (stereo not drawn) the results were HSP90 refold inh inactive, TROY NFkB inh inactive, LGR2 antag inactive and TWEAK Fn14 block 77.6.
For CC(C)CCN1C(=O)c2ccc(C(=O)Nc3cc(C(=O)O)cc(C(=O)O)c3)cc2C1=O the results were HSP90 refold inh inactive, TROY NFkB inh inactive, LGR2 antag inactive and TWEAK Fn14 block inactive.
`C=CC[C@@H](CC(=O)N(CCO)Cc1ccccc1)C(=O)N[C@H](COC(=O)[C@@H](CC=C)CC(=O)OC(C)(C)C)Cc1c[nH]c2ccccc12` gave TROY NFkB inh inactive, LGR2 antag inactive and TWEAK Fn14 block inactive.
COc1ccc2c3c([nH]c2c1)[C@H](CO)N(Cc1ccccc1)CC31CN(S(=O)(=O)c2ccc(C)cc2)C1 was read as LGR2 antag inactive.
For Cc1ccc(S(=O)(=O)Nc2ccc3c(c2)CC(=O)N([C@@H](C)CO)C[C@@H](C)[C@@H](CN(C)C(=O)Nc2ccc(C(F)(F)F)cc2)O3)cc1 the results were LGR2 antag inactive.
`Cc1ccc(-c2cc(=O)c3cc(C)ccc3[nH]2)cc1` gave HSP90 refold inh inactive, TROY NFkB inh inactive, LGR2 antag 52.6 and TWEAK Fn14 block 66.6.
`CN(CC1CCCO1)S(=O)(=O)c1ccc(C(=O)Nc2nc3cc4c(cc3s2)OCO4)cc1` (stereo not drawn) gave HSP90 refold inh inactive, TROY NFkB inh inactive, LGR2 antag inactive and TWEAK Fn14 block 53.
Screening COc1ccc(C(=O)Cn2c(NCCCO)nc3ccccc32)cc1 returned TROY NFkB inh inactive, LGR2 antag inactive and TWEAK Fn14 block inactive.
`Cc1cc(C)cc(NC(=O)CCCCCN2C(=O)[C@@H]3Cc4ccccc4CN3C2=O)c1` gave HSP90 refold inh inactive, TROY NFkB inh inactive, LGR2 antag inactive and TWEAK Fn14 block 55.
CCOC(=O)c1sc(NC(=O)c2ccc(S(=O)(=O)N3CCCCC3)cc2)nc1-c1ccccc1 was read as HSP90 refold inh inactive, TROY NFkB inh inactive, LGR2 antag inactive and TWEAK Fn14 block 71.3.
CCOC(=O)/C(C#N)=C1/C=C(C)NC(c2ccccc2O)=N1 was read as HSP90 refold inh inactive, TROY NFkB inh 54, LGR2 antag inactive and TWEAK Fn14 block 57.
For O=C(N[C@H]1CC[C@H](CCNS(=O)(=O)c2ccccc2Cl)O[C@H]1CO)c1ccccc1 the results were LGR2 antag inactive.
COC(=O)CC1CC2(C(=O)OC)c3[nH]c4ccccc4c3CCN2C1=O (stereo not drawn) was read as TROY NFkB inh inactive, LGR2 antag inactive and TWEAK Fn14 block inactive.
Screening O=[N+]([O-])c1ccc(O)c(/C=N/Nc2ccccc2Cl)c1 returned HSP90 refold inh inactive, TROY NFkB inh 69.3, LGR2 antag inactive and TWEAK Fn14 block inactive.
`Cc1cc(NC(=O)CCCS(=O)(=O)c2nc(-c3cccs3)cc(C(F)(F)F)n2)no1` gave HSP90 refold inh inactive, TROY NFkB inh 66, LGR2 antag inactive and TWEAK Fn14 block 60.
For CCCNC(=O)N1CC2(CCN(C(=O)c3cnccn3)CC2)c2c([nH]c3cc(OC)ccc23)[C@@H]1CO the results were LGR2 antag inactive.
`COc1ccc(NC(=O)C#Cc2ccccc2)cc1OC` gave HSP90 refold inh inactive, TROY NFkB inh inactive, LGR2 antag inactive and TWEAK Fn14 block 94.9.
For C[C@@H]1CCCCO[C@@H](CN(C)C(=O)Nc2ccc(C(F)(F)F)cc2)[C@H](C)CN([C@H](C)CO)C(=O)c2cc(NC(=O)NC3CCCCC3)ccc2O1 the results were LGR2 antag inactive.
COc1ccc(NC(=S)NNc2ccc(S(=O)(=O)Nc3ccccc3C(=O)O)cc2[N+](=O)[O-])cc1 was read as HSP90 refold inh 20, TROY NFkB inh inactive, LGR2 antag inactive and TWEAK Fn14 block inactive.
`N#CC(C#N)=NNc1ccc([N+](=O)[O-])cc1` gave HSP90 refold inh inactive, TROY NFkB inh 56.4, LGR2 antag inactive and TWEAK Fn14 block inactive.
For NNc1nc(-c2ccccc2Cl)c2cc(Br)ccc2n1 the results were HSP90 refold inh inactive, TROY NFkB inh 86.5, LGR2 antag inactive and TWEAK Fn14 block inactive.
For O=C(COC(=O)c1ccccc1NS(=O)(=O)c1cccs1)NCC12CC3CC(CC(C3)C1)C2 the results were HSP90 refold inh inactive, TROY NFkB inh 61, LGR2 antag inactive and TWEAK Fn14 block inactive.
`Cc1nc2ccccc2c2nc3ccccc3n12` gave HSP90 refold inh inactive, TROY NFkB inh inactive, LGR2 antag inactive and TWEAK Fn14 block inactive.
`C[C@H](CO)N1C[C@H](C)[C@@H](CN(C)C(=O)C2CC2)Oc2cc(C#Cc3ccncc3)ccc2S1(=O)=O` gave LGR2 antag inactive.
Screening C[C@@H]1CCCCO[C@@H](CN(C)C(=O)Nc2ccccc2)[C@@H](C)CN([C@@H](C)CO)C(=O)c2cc(NC(=O)NC3CCCCC3)ccc2O1 returned LGR2 antag inactive.
Screening O=C(Nc1nnc(-c2ccccc2)s1)c1cc(S(=O)(=O)N2CCOCC2)c(Cl)cc1Cl returned HSP90 refold inh inactive, TROY NFkB inh 61.4 and TWEAK Fn14 block inactive.
`COc1ccc(-c2csc3ncn(Cc4ccccc4)c(=O)c23)cc1` gave HSP90 refold inh inactive, TROY NFkB inh inactive, LGR2 antag inactive and TWEAK Fn14 block 91.
O=C1/C(=C\c2ccc(O)cc2)SC(=S)N1Cc1ccccc1 was read as HSP90 refold inh inactive, TROY NFkB inh inactive, LGR2 antag inactive and TWEAK Fn14 block inactive.
COc1cc(Cn2c3ccc(NC(=S)NCc4ccc(C)cc4)cc3c(=O)n2C)ccc1F was read as TROY NFkB inh 58.5, LGR2 antag inactive and TWEAK Fn14 block 73.4.
